# GLA inh pH 4.5 – qHTS Assay for Inhibitors of Human alpha-Galactosidase at pH 4.5. Alpha-galactosidase A (Homo sapiens), P06280. purified enzyme, 4-MU-alpha-Gal fluorescence, pH 4.5. activity change, negative = inhibition, % at 105 µM. 230,000 tested, under 10 active. AID 1467, 2008
# HPGD block – qHTS Assay for Inhibitors of HPGD (15-Hydroxyprostaglandin Dehydrogenase) | 15-hydroxyprostaglandin dehydrogenase [NAD(+)] (Homo sapiens), P15428 | purified HPGD, NADH fluorescence kinetic, PGE2 substrate | Potency, µM, actives largely listed as inhibitors | 150,000 tested, 4.3% active | AID 894, 2007; active = well fitted inhibition curve with a large enough effect, not every such curve was filed as active; inconclusive = small, poorly fitted or top-dose-only effect, or another doubt; inactive = no such curve, though single readings can be large or run the other way
#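 20 nM HPGD preincubated 15 min at room temperature with compound in 50 mM Tris-HCl pH 8, 0.01% Tween 20. Started with 1 mM NAD+ and 30 uM prostaglandin E2; NADH fluorescence (360/450 nm) read 5 times over 30-s intervals, last minus first.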
# PNC inhibitor – High Content Assay for Compounds that inhibit the Assembly of the Perinucleolar Compartment; activity change (PNC), negative = inhibition, % at 10 µM; PC3M PTB-GFP, PNC prevalence imaging, 16 h; stronger effect = lower value; 140,000 tested, 3.1% active;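 active = readout at or below -70, meaning at least 70% loss of cells showing the perinucleolar compartment, a nuclear body marking cancer cells; inconclusive = readout between -30 and a set limit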
#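 Read-out is percentage of cells bearing a perinucleolar compartment, from automated 20x imaging of fixed, Hoechst-stained PC3M PTB-GFP cells. Cells were seeded 4 h, then exposed 16 h to compound (23 nl of library stock) in duplicate plates.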
# ALDH1A1 inh – qHTS Assay for Inhibitors of Aldehyde Dehydrogenase 1 (ALDH1A1); Purified ALDH1A1, NADH fluorescence, propionaldehyde substrate; 220,000 tested, 7.3% active; Potency, µM (highest dose often 75.3 µM), hits mostly inhibitors; AID 1030, 2008; Aldehyde dehydrogenase 1A1 (Homo sapiens), P00352; active = well fitted inhibition curve with a large enough effect, not every such curve was filed as active; inconclusive = small, poorly fitted or top-dose-only effect, or another doubt; inactive = no such curve, though single readings can be large or run the other way
# Target sequence (P00352 whole entry, looked up): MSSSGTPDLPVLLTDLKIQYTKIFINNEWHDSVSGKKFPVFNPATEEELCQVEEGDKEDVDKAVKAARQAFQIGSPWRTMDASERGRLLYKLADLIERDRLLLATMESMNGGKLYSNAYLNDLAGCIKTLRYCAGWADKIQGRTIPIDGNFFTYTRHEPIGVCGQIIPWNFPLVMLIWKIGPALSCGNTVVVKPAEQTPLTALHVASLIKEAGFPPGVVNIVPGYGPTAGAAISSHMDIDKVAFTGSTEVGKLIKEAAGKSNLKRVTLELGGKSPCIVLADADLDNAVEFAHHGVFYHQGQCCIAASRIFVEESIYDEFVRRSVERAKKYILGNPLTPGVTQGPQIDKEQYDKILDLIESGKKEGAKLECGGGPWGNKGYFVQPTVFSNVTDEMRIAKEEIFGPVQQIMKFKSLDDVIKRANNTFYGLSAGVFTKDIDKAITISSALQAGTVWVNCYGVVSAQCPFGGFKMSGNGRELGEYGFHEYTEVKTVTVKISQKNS
# GLA spleen mod – qHTS Assay for Inhibitors and Activators of Human alpha-Galactosidase From Spleen Homogenate | human spleen homogenate, 4MU-alpha-Gal fluorescence, 40 min | Potency, µM (highest dose often 80 µM), most hits filed as inhibitors | 240,000 tested, 0.008% active | AID 2107, 2009
#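 Inhibition or activation of alpha-galactosidase in human spleen homogenate is scored by 4-MU fluorescence after 40 min at 37C, pH 5.0, with 1 mM substrate. AC50s come from concentration-response fitted to the Hill equation.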
# 12-hLO inh – qHTS Assay for Inhibitors of 12-hLO (12-human lipoxygenase) | Potency, µM (titrated, usually from 57.1 µM), usual class: inhibitors | AID 1452, 2008 | purified 12-hLO, xylenol orange hydroperoxide absorbance | Polyunsaturated fatty acid lipoxygenase ALOX12 (Homo sapiens), P18054 | 150,000 tested, 0.12% active; also: nearly all actives have a fitted effect of over 55% in size
#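 150 nM 12hLO, 25 mM Hepes pH 7.0 + 0.01% Triton X-100; cpd preinc 15 min RT; 40 uM arachidonic acid, 30 min RT; Fe-XO 30 min; A573/A405 ratio as read-out.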
# A number is an active result; - = inactive; ? = inconclusive; . = no result shown; [ ] = dose if it differs, or a comment. Shown are actives, neighbours in structure and some others; about 10% of the full set was active somewhere. Unless noted, calls follow the shape of the dose curve; as a rule, active = well fitted curve in the direction sought with a large enough effect; inconclusive = small, poorly fitted or top-dose-only effect, or another doubt; inactive = no such curve, though single readings can be large; an effect the other way counts as inactive or inconclusive.
SMILES,GLA inh pH 4.5,HPGD block,PNC inhibitor,ALDH1A1 inh,GLA spleen mod,12-hLO inh
COc1ccc(NC(=O)c2csc(Cc3ccc(Cl)cc3)n2)cc1,-,.,.,-,-,.
CC(C)(C)C(=O)Nc1nc(=S)ss1,-,31.6µM,-,5.62µM,-,-
CCOC(=O)c1cnc2ccc(C(=O)OC)cc2c1Nc1ccc(C(=O)O)cc1,-,.,.,-,-,.
O=C(O)Cc1ccc(C(=O)c2cccs2)s1,-,13µM,-,10µM,-,-
N#C/C(=C\c1ccc(-c2ccccc2)o1)C(=O)Nn1cnnc1,-,15.8µM,-,-,-,-
c1cnc2ccc(C(c3nnnn3C3CCCC3)N3CCN4CCCC4C3)cc2c1 (stereo not drawn),-,-,-,-,-,-
COC(=O)C1=C(C)NC(=O)NC1c1ccc(-c2ccc(Cl)cc2)o1 (stereo not drawn),-,.,.,11µM,-,.
Cn1c(SCC(=O)c2ccc3c(c2)OCCO3)nnc1C(F)(F)F,-,.,.,22µM,-,.
Cc1cc(C)c(S(C)(=O)=O)c(Oc2cccc(Cl)c2)n1,-,-,-,-,-,-
COc1ccc(-c2noc(CCC(=O)Nc3ccc4c(c3)OCCO4)n2)cc1,-,-,-,?,-,-
NC(=O)c1cc(N2C(=O)C=CC2=O)ccc1Cl,-,7.9µM,-,0.79µM,-,-
COC1=C(Nc2ccccc2)C(=O)c2ccccc2C1=O,-,10µM,?,2.2µM,-,-
O=C(O)/C=C/C(=O)Nc1ccc(OC(F)F)cc1,-,.,.,?,-,.
COc1ccc(NC(=O)CSc2nc3[nH]ncc3c(=O)n2-c2ccccc2OC)cc1OC,-,-,-,?,-,-
COC(=O)NNC(=S)Nc1cc(OC)ccc1OC,-,?,-,25µM,-,-
O=C(Nc1cccc(F)c1)N1CCC2(CC1)CCN(C(=O)c1cnccn1)CC2,.,-,.,-,-,-
O=C1C(Cl)=C(Nc2ccccc2)C(=O)c2ccccc21,-,-,-,-,-,-
C[C@@H](NC(=O)/C(C#N)=C/c1ccc(O)c(O)c1)c1ccccc1,-,-,.,-,-,?
CC1CCC2C(=O)N3C(CCC(C)[C@@H]3c3cccc(N4CCOCC4)c3)C(=O)N2C1c1cccc(Br)c1 (stereo partly drawn),.,.,.,-[13.5 µM],-[17.5 µM],.
COc1ccc2c3c([nH]c2c1)[C@H]1C[C@@H]2[C@@H](C[C@@H](O)[C@H](OC)[C@H]2C(=O)O)CN1CC3,.,-,.,-[13.5 µM],.,-[11.4 µM]
O=S1(=O)C2CC3CCC2(CN1Cc1cccc(F)c1)O3 (stereo not drawn),.,.,.,.,-,.
O=C1NCCCc2c1oc1ccc(O)cc21,-,-,-,8.9µM,-,-
CCc1ccc(Nc2nnc(SCC(=O)Nc3cccc(S(=O)(=O)NC4=NCCCCC4)c3)s2)cc1,-,?,-,18µM,-,-
Cc1nc(-c2ccc(C(=O)N3CCCC3)cc2)cs1,-,.,.,25.1µM,-,.
Nc1nc2ccc(C(=O)NCCOC(=O)C3CCCCC3)cc2s1,-,.,.,10µM,-,.
CC(=O)c1sc(NC(=O)c2c(F)cccc2F)nc1-c1ccccc1,-,.,.,11.2µM,-,.
N#CC1=C(N)N2C(=C(C#N)C13CCN(Cc1ccccc1)CC3)Nc1ccccc12,-,-,-,?,-,-
O=c1[nH]c2c(s1)C(c1ccccc1)C1C3CCC(C3)C1S2 (stereo not drawn),-,?,?,20µM,-,-
Cc1ccc(O)c(C(=O)c2cc(C#N)c(=O)n(-c3c(C)n(C)n(-c4ccccc4)c3=O)c2)c1,-,-,-,-,-,-

# Screens as filed in PubChem.
